GPR151 ag: human GPR151 activation. 1% of 650,000 active. activation, % at 11.2 µM. PathHunter beta-arrestin GPR151 cells, luminescence. AID 1508602. Q8TDV0; in the data active = activation above about 4.9%
FBW7 act: human FBW7 E3 ligase activation, primary screen. Q969H0. AlphaScreen FBW7–phospho-cyclin E peptide binding, activator screen. normalized activity (activation), % at 26.1 µM. 0.13% of 650,000 active. AID 1259310; in the data active = normalized activity above about 1.9%;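 note: purified mutant Fbw7 with reduced substrate affinity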
Target sequence (Q969H0 whole entry, looked up): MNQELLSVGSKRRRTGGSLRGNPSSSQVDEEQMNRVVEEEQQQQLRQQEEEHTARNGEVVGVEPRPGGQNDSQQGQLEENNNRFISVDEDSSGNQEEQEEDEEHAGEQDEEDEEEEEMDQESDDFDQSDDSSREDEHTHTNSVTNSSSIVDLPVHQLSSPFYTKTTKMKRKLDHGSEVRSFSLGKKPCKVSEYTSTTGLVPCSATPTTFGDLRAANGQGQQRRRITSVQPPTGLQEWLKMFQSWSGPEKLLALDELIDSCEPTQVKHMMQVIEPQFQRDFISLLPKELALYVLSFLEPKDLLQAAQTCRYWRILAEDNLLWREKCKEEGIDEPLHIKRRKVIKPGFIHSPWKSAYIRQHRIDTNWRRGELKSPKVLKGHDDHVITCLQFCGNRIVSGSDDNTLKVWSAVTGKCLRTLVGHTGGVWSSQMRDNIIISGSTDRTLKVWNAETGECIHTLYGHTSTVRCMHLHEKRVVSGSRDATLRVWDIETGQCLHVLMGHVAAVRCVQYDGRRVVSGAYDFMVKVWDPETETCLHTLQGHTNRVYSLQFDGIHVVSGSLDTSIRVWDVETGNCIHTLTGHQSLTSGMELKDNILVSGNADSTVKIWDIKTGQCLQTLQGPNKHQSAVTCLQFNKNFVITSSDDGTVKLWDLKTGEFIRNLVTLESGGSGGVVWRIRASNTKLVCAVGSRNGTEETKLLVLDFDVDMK
TEAD-YAP block: TEAD-YAP interaction inhibition; HEK-TIYL cells, TEAD-Gal4/YAP UAS-luciferase luminescence; inhibition, % at 9.12 µM; 1.4% of 640,000 active; in the data active = inhibition above about 32%
MITF primary: human MITF inhibition, primary screen; AlphaScreen MITF homodimerization, bead proximity signal; O75030; inhibition, % at 2.6 µM; AID 1259374; 0.91% of 650,000 active; in the data active = inhibition above about 50%
MITF confirm: human MITF inhibition, confirmation | shares compounds with MITF primary | 16% of 4,700 active | AlphaScreen MITF homodimerization, biotin/His-MITF beads | inhibition, % at 2.6 µM | AID 1259372;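 active = inhibition above a cutoff derived from the DMSO control wells, cut at about 28% in these data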;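 note: inhibitors lower the bead chemiluminescence by keeping MITF from dimerizing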
AlphaScreen intf2: AlphaScreen optical interference, counter-screen; shares compounds with MITF primary; LysRS AlphaScreen counterscreen, signal interference, triplicate; inhibition, % at 2.6 µM; 7.6% of 4,700 active;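 active = inhibition above a cutoff derived from the DMSO control wells, cut at about 30% in these data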
Hits are given with their value. Sampled rows, rich in hits. Any-hit rate of the full collection: about 3.5%.

Cc1cccc(NC(=O)c2ccc3c(c2)OCCO3)n1 was read as GPR151 ag inactive, FBW7 act inactive, TEAD-YAP block inactive and MITF primary inactive.
Screening O=C(CCC1(Cc2ccco2)CCC(=O)N1)NCc1cnn(Cc2ccccc2)c1 (stereo unspecified) returned GPR151 ag inactive, FBW7 act inactive, TEAD-YAP block inactive and MITF primary inactive.
For O=C(NC1CC1)c1ccc(-c2nc(NC3CC3)c3ncn(CCN4CCCC4=O)c3n2)cc1 the results were GPR151 ag inactive, FBW7 act inactive, TEAD-YAP block inactive and MITF primary inactive.
COc1ccccc1C(=O)OCC(=O)c1ccc([N+](=O)[O-])cc1 was read as GPR151 ag inactive, FBW7 act inactive, TEAD-YAP block inactive and MITF primary inactive.
Screening COc1ccc2c(c1)c1c(n2Cc2ccccc2)CCCC1 returned GPR151 ag inactive, FBW7 act inactive, TEAD-YAP block inactive and MITF primary inactive.
`COc1ccc(N2C(=O)/C(=C/c3ccc(Cl)cc3)C=C2c2ccccc2)cc1` gave GPR151 ag inactive, FBW7 act inactive, TEAD-YAP block inactive and MITF primary inactive.
Screening O=C(c1ccc(Cn2ccnc2)cc1)N1CCN(Cc2nc3ccccc3[nH]2)CC1 returned GPR151 ag inactive, FBW7 act inactive, TEAD-YAP block inactive, MITF primary 87.3, MITF confirm inactive and AlphaScreen intf2 inactive.
CC(C)(C)n1ncc2c(=O)n(Cc3cccc(Cl)c3)cnc21 was read as GPR151 ag inactive, FBW7 act inactive, TEAD-YAP block inactive, MITF primary 62, MITF confirm inactive and AlphaScreen intf2 inactive.
`Cn1/c(=N/N=C/c2ccc(C(=O)O)cc2)sc2ccccc21` gave GPR151 ag inactive, FBW7 act inactive, TEAD-YAP block inactive and MITF primary inactive.
`COC(=O)C(C)N1C(=O)S/C(=C/c2cc(Cl)cc(OC)c2O)C1=O` (stereo unspecified) gave GPR151 ag inactive, FBW7 act inactive, TEAD-YAP block inactive and MITF primary inactive.
Screening CCc1ccc(CN2CCN(C(=O)c3ccco3)CC2)cc1 returned GPR151 ag inactive, FBW7 act inactive, TEAD-YAP block inactive, MITF primary 51.3, MITF confirm inactive and AlphaScreen intf2 inactive.
Screening COc1cccc(CNC(=O)c2cc3oc4ccccc4c3n2C)c1 returned GPR151 ag inactive, FBW7 act inactive, TEAD-YAP block inactive and MITF primary inactive.
Screening COc1cc(OC)c(OC)cc1CN1CCN(Cc2ccccc2[N+](=O)[O-])CC1 returned GPR151 ag inactive, FBW7 act inactive, TEAD-YAP block inactive, MITF primary 72, MITF confirm inactive and AlphaScreen intf2 inactive.
`COc1cccc(CN2CCC(C(=O)NC3CCCCCC3)CC2)c1` gave GPR151 ag inactive, FBW7 act inactive, TEAD-YAP block inactive, MITF primary 65.1, MITF confirm inactive and AlphaScreen intf2 inactive.
COc1ccc(C(NC(C)=O)c2cc(Cl)c3cccnc3c2O)cc1OC (stereo unspecified) was read as GPR151 ag inactive, FBW7 act inactive, TEAD-YAP block inactive and MITF primary inactive.
CC(=O)Nc1ccc(NC(=O)CSc2ccc(-c3ccccn3)nn2)cc1 was read as GPR151 ag inactive, FBW7 act inactive, TEAD-YAP block inactive, MITF primary 83, MITF confirm 83 and AlphaScreen intf2 100.
For COc1cccc(CN2CCN(C3CCC(C)CC3)CC2)c1 (stereo unspecified) the results were GPR151 ag inactive, FBW7 act inactive, TEAD-YAP block inactive, MITF primary 70.4, MITF confirm inactive and AlphaScreen intf2 inactive.
Screening CCOC(=O)Nc1sc2c(c1C(=O)OC)CCC2 returned GPR151 ag inactive, FBW7 act inactive, TEAD-YAP block inactive and MITF primary inactive.
`CCC(C)NCCOCCOc1ccc(Br)cc1` (stereo unspecified) gave GPR151 ag inactive, FBW7 act inactive, TEAD-YAP block inactive and MITF primary inactive.
O=[N+]([O-])c1ccc(OCCNCc2ccco2)cc1 was read as GPR151 ag inactive, FBW7 act inactive, TEAD-YAP block inactive, MITF primary 56, MITF confirm inactive and AlphaScreen intf2 inactive.
Screening CN(C)CCNc1ncnc2sccc12 returned GPR151 ag inactive, FBW7 act inactive, TEAD-YAP block inactive, MITF primary 86.0, MITF confirm inactive and AlphaScreen intf2 inactive.
Screening CC1=NOC(=O)/C1=C/c1ccccc1OCc1cccc(F)c1 returned GPR151 ag inactive, FBW7 act inactive, TEAD-YAP block inactive and MITF primary inactive.
Screening COc1cc(N)c2nccc(C)c2c1OC returned GPR151 ag inactive, FBW7 act inactive, TEAD-YAP block inactive, MITF primary 97, MITF confirm 119 and AlphaScreen intf2 59.
COC(=O)c1cc(S(=O)(=O)NCCCN(C)Cc2ccccc2)c[nH]1 was read as GPR151 ag inactive, FBW7 act inactive, TEAD-YAP block inactive, MITF primary 56, MITF confirm inactive and AlphaScreen intf2 inactive.
COCC1CCCCN1Cc1nc(-c2ccccn2)no1 (stereo unspecified) was read as GPR151 ag inactive, FBW7 act inactive, TEAD-YAP block inactive and MITF primary inactive.
COc1cc(COc2ccc3c4c(c(=O)oc3c2)CCCC4)cc(OC)c1OC was read as GPR151 ag inactive, FBW7 act inactive, TEAD-YAP block inactive, MITF primary 57.0, MITF confirm inactive and AlphaScreen intf2 inactive.
Screening CN1CC(=O)N2CCN(C(=O)c3ccccc3Cl)C[C@@H]2C1=O returned GPR151 ag inactive, FBW7 act inactive, TEAD-YAP block inactive, MITF primary 54, MITF confirm inactive and AlphaScreen intf2 inactive.
For CCOC(=O)C(CC)/C(C)=N\NC(=O)c1ccccc1[N+](=O)[O-] (stereo unspecified) the results were GPR151 ag inactive, FBW7 act inactive, TEAD-YAP block inactive and MITF primary inactive.
Screening CC(C)Oc1ccc(C(c2c[nH]c3ccccc23)c2c[nH]c3ccccc23)cc1 returned GPR151 ag inactive, FBW7 act inactive, TEAD-YAP block inactive and MITF primary inactive.
`COc1cccc(C(=O)N2CCN(Cc3ccncc3)CC2)c1` gave GPR151 ag inactive, FBW7 act inactive, TEAD-YAP block inactive, MITF primary 67.9, MITF confirm inactive and AlphaScreen intf2 inactive.
For COc1ccc(Cn2nc(NC(=O)c3ccco3)c3ccccc32)cc1 the results were GPR151 ag inactive, FBW7 act inactive, TEAD-YAP block inactive and MITF primary inactive.
Screening CCc1ccc(CN2CCN(C3CCCCCC3)CC2)cc1 returned GPR151 ag inactive, FBW7 act inactive, TEAD-YAP block inactive, MITF primary 79.4, MITF confirm inactive and AlphaScreen intf2 inactive.
`O=C(NC1CCCCC1)c1nnc(Cc2ccccc2Cl)o1` gave GPR151 ag inactive, FBW7 act inactive, TEAD-YAP block inactive and MITF primary inactive.
O=C(c1cc(Cl)cc(Cl)c1)N1CCCCC1 was read as GPR151 ag inactive, FBW7 act inactive, TEAD-YAP block inactive, MITF primary 62, MITF confirm inactive and AlphaScreen intf2 inactive.
For CCOC(=O)C1CCN(S(=O)(=O)c2ccc(Cl)cc2OC)CC1 the results were GPR151 ag inactive, FBW7 act inactive, TEAD-YAP block inactive, MITF primary 59.0, MITF confirm inactive and AlphaScreen intf2 inactive.
For Cc1cc(C)nc(Nc2ccc([N+](=O)[O-])cc2)n1 the results were GPR151 ag inactive, FBW7 act inactive, TEAD-YAP block inactive, MITF primary 69.0, MITF confirm inactive and AlphaScreen intf2 inactive.

Screens deposited in PubChem by The Scripps Research Institute Molecular Screening Center.
